The text below walks through data of PubChem BioAssay (NCATS).

Each structure is given as a SMILES string. Unmarked numbers belong to inactive results. Records with an inconclusive call do not appear. A call without a number means that no potency is given here. Active and inactive are the calls of the source. Calls come from the whole dose curve; as a rule, active = well fitted curve in the direction sought with a large enough effect; inconclusive = small, poorly fitted or top-dose-only effect, or another doubt; inactive = no such curve, though single readings can be large; an effect the other way counts as inactive or inconclusive.

Assay [1] in a line: qHTS to identify inhibitors of the type 1 interferon - major histocompatibility complex class I in skeletal muscle: primary screen against the NCATS Pharmaceutical Collection (AID 1347407).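 Note: luminescence of HiBiT knocked into endogenous HLA-B as interferon-induced MHC class I level.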 The method, boiled down: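 A qHTS format is used: 8-point, 1:5 compound series with 46 uM top final concentration, applied alongside 4 ng/ml IFN-beta to HLA-B*08:01-HiBiT knock-in myoblasts. Luminescence is measured after 24 h treatment.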

Assay [2] deals with Protein phosphatase 1D (Homo sapiens) (UniProt O15297). Nature of the assay: RapidFire Mass Spectrometry qHTS Assay for Modulators of WT P53-Induced Phosphatase 1 (WIP1) (AID 1347424).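 Note: amount of dephosphorylated VEPPL-S-QETFS peptide product formed by WIP1; series mostly up to about 63 µM.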 The method, boiled down: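 10 nM WIP1 + cpd, 1 h RT; + 2 uM VEPPL-pS-QETFS, 5 min RT; stop 0.5% formic acid; labelled product standard 1 uM; RapidFire MS. Buffer 50 mM Tris pH 7.5, 30 mM MgCl2, 1 mM TCEP.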
Sequence of Protein phosphatase 1D (Homo sapiens) (O15297 whole entry, looked up): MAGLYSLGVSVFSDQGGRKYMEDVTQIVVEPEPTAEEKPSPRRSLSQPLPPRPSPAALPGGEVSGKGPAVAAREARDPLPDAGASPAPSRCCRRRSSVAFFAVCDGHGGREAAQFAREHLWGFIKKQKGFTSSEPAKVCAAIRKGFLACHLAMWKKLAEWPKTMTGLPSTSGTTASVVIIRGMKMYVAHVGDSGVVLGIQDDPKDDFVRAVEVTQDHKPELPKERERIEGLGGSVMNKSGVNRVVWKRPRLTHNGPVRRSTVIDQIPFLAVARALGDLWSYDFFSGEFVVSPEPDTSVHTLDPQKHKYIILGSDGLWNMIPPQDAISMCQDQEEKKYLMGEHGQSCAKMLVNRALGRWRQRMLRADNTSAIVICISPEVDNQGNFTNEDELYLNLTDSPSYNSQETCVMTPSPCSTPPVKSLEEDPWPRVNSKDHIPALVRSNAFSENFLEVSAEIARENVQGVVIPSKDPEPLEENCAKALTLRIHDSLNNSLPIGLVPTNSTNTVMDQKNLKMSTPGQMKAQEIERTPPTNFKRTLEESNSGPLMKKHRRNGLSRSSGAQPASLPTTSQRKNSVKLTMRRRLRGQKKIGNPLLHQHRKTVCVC
(In qHTS, concentration-response curves come from the screen itself.)

Assay [3] shares this target. Nature of the assay: Rhodamine-PBP qHTS Assay for Modulators of WT P53-Induced Phosphatase 1 (WIP1) (AID 1347425). The method, boiled down: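 Steps: enzyme with Rh-PBP sensor and compounds, room-temperature incubation of 1 hr, baseline read, addition of VEPPL-pS-QETFS (10 uM final), kinetic fluorescence reads at 525/598 nm. Activity equals final minus baseline signal.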

A short description of assay [4]: qHTS for inhibitors of adenylyl cyclases using a fission yeast platform: a pilot screen against the NCATS LOPAC library (AID 1347410). The method, boiled down:
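Inhibition of GNAS-stimulated AC9 activity in S. pombe was inferred from derepression of a PKA-repressed fbp1-GFP reporter, measured as cytometric fluorescence after 18 h at 30C with compounds at up to 57 µM.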

`C/C(=N\O)c1ccc(OCC(=O)N2CCCCC2)cc1`: the Potency result in assay [1] and in assay [2] was “inactive” throughout. For the same molecule, the molecule was classed as inactive in assay [3].
In the case of `O=C(Nc1ccc(C(=O)O)c(O)c1)c1ccccc1`, the Potency result in assay [1] and in assay [2] was “inactive” throughout. The result in assay [3] was inactive.
With `CC(=O)c1ccc(OCC(=O)N2CCCCC2)cc1`, the Potency result in assay [1] and in assay [2] was “inactive” in each case. Further, the result in assay [3] was inactive.
Turning to `Nc1ccc([N+](=O)[O-])cc1O`, the Potency result in assay [1] and in assay [2] was “inactive” in each case. In addition, in assay [3], the outcome was inactive.
Take `Nc1ccc(C(=O)O)c(O)c1`: the Potency entry in assay [1] and in assay [2] was “inactive” in each case. Moreover, in assay [3], the molecule was classed as inactive.
With `CC(C(=O)O)c1ccc(C(=O)c2cccs2)cc1` (centres undefined), the Potency entry in assay [1] and in assay [2] was “inactive” throughout. For the same molecule, the molecule was classed as inactive in assay [3].
Take `C=C[C@H]1CN2CC[C@@H]1C[C@@H]2[C@@H](O)c1ccnc2ccc(OC)cc12`: in assay [4], the outcome was inactive.
Consider `COc1cccc2c1C(=O)c1c(O)c3c(c(O)c1C2=O)C[C@@](O)(C(=O)CO)C[C@@H]3O[C@H]1C[C@H](N)[C@H](O[C@@H]2CCCCO2)[C@H](C)O1`, for which the Potency result in assay [1] and in assay [2] was “inactive” throughout. Moreover, the molecule was classed as inactive in assay [3].
With `CCCCCCCC/C=C/C(=O)O`, the Potency entry in assay [1] and in assay [2] was “inactive” in each case. Also, the molecule was called inactive in assay [3].
Consider `C=C[C@@H]1CN2CC[C@@H]1C[C@H]2[C@H](O)c1ccnc2ccc(OC)cc12`, for which the result in assay [4] was inactive.
Turning to `Cc1cc(O)c2ccccc2c1O`, in assay [1], the Potency result was “inactive”. Moreover, the call in assay [3] was inactive.
`c1cnc2c(c1)ccc1cccnc12`: in assay [4], the call was inactive.
With `c1ccc(CCNc2nc(-c3ccccc3)cs2)cc1`, the Potency result in assay [1] and in assay [2] was “inactive” throughout. For the same molecule, in assay [3], the call was inactive.
Regarding `Cc1ccc(O)c(-n2nc3ccccc3n2)c1`, the Potency result in assay [1] and in assay [2] was “inactive” in each case. Besides, the result in assay [3] was inactive.
As for `CCOc1ccc2nc(S(N)(=O)=O)sc2c1`, the Potency result in assay [1] and in assay [2] was “inactive” in each case. Further, the molecule was called inactive in assay [3].
Take `CC(C(=O)O)c1ccc(C(=O)c2ccccc2)s1` (centres undefined): the Potency entry in assay [1] and in assay [2] was “inactive” in each case. In addition, the molecule was classed as inactive in assay [3].
Turning to `O=C(O)/C=C\C(=O)O`, the Potency result in assay [1] and in assay [2] was “inactive” in each case. The outcome in assay [3] was inactive.
`CNC(=O)c1c(I)c(NC(=O)CCCCC(=O)Nc2c(I)c(C(=O)O)c(I)c(C(=O)NC)c2I)c(I)c(C(=O)O)c1I`: the Potency entry in assay [1] and in assay [2] was “inactive” throughout. Further, the molecule was classed as inactive in assay [3].
With `Cc1nc2ccccc2n1Cc1ccc(Cl)cc1`, the Potency result in assay [1] and in assay [2] was “inactive” in each case. In addition, in assay [3], the molecule was classed as inactive.
For the molecule `CCCCN(CC)c1nc(C)nc2c1c(C)cn2-c1c(C)cc(C)cc1C`, the molecule was called inactive in assay [4].
Turning to `CN1CCN(c2cc3c(nn2)Oc2ccccc2N3C)CC1`, the Potency result in assay [1] and in assay [2] was “inactive” each time. Further, the molecule was called inactive in assay [3].
On to `O=C(O)Cc1ccc(-c2ccccc2)cc1`, for which the Potency result in assay [1] and in assay [2] was “inactive” each time. For the same molecule, the result in assay [3] was inactive.
In the case of `CN(C)CCn1nnnc1SCC1=C(C(=O)O)N2C(=O)[C@@H](NC(=O)Cc3csc(N)n3)[C@H]2SC1`, the Potency entry in assay [1] and in assay [2] was “inactive” throughout. The result in assay [3] was inactive.
Turning to `O=C(O)Cc1ccc2c(c1)C(=O)c1ccccc1CO2`, the Potency entry in assay [1] and in assay [2] was “inactive” throughout. Moreover, in assay [3], the molecule was called inactive.
Regarding `CC(=O)SCC(CC(=O)c1ccc(C)cc1)C(=O)O` (centres undefined), the Potency entry in assay [1] and in assay [2] was “inactive” in each case. Also, the result in assay [3] was inactive.
Consider `c1ccc2sc(SN3CCOCC3)nc2c1`, for which the Potency result in assay [1] and in assay [2] was “inactive” in each case. Further, the outcome in assay [3] was inactive.
As for `CN(C)[C@@H]1C(=O)C(C(=O)NCN2CCCC2)=C(O)[C@@]2(O)C(=O)C3=C(O)c4c(O)cccc4[C@@](C)(O)C3C[C@@H]12` (some centres undefined), the Potency result in assay [1] is “inactive”. In addition, the result in assay [3] was inactive.
Take `O=C(CCN1CCN(CCO)CC1)N1c2ccccc2Sc2ccc(C(F)(F)F)cc21`: the Potency entry in assay [1] and in assay [2] was “inactive” in each case. The outcome in assay [3] was inactive.
`CC1(C)S[C@@H]2[C@H](NC(=O)[C@H](N)c3ccccc3)C(=O)N2[C@H]1C(=O)O`: the Potency entry in assay [1] and in assay [2] was “inactive” in each case. Moreover, the molecule was called inactive in assay [3].
As for `Nc1c(CC(=O)O)cccc1C(=O)c1ccc(Br)cc1`, the Potency entry in assay [1] is “inactive”. The molecule was classed as inactive in assay [3].
`CN(C)c1ccc(/C=C2\C(=O)Nc3ccccc32)cc1`: the call in assay [4] was inactive.
For `CCCCCCOc1ccccc1C(N)=O`, the Potency entry in assay [1] and in assay [2] was “inactive” throughout. In addition, in assay [3], the result was inactive.
As to `NC(=O)C(c1ccccc1)(c1ccccc1)[C@@H]1CCN(CCc2ccc3c(c2)CCO3)C1`, the Potency result in assay [1] and in assay [2] was “inactive” in each case. In addition, the result in assay [3] was inactive.
Take `CCCCCCCCCCCCCCCC(=O)OC(C)C`: the Potency result in assay [1] and in assay [2] was “inactive” throughout. For the same molecule, in assay [3], the molecule was called inactive.
